# Columns and labels:
# Experiment in all cases: DAPPL (digital affinity profiling via proximity ligation, sequencing); 10 mM Tris-HCl pH 7.5, 50 mM NaCl, 1 mM DTT, 4% glycerol, room temperature, 30 min; GST-TFs on glutathione beads, 16-mer random dsDNA library, 0.1% formaldehyde crosslink after washing; high values mean tight binding
# FLI1 = molecular target: T1, FLI1 (Homo sapiens, UniProt Q01543 1-452); settings: protein: recombinant; tags: N-terminal GST; dsDNA, one strand shown
# T1 sequence: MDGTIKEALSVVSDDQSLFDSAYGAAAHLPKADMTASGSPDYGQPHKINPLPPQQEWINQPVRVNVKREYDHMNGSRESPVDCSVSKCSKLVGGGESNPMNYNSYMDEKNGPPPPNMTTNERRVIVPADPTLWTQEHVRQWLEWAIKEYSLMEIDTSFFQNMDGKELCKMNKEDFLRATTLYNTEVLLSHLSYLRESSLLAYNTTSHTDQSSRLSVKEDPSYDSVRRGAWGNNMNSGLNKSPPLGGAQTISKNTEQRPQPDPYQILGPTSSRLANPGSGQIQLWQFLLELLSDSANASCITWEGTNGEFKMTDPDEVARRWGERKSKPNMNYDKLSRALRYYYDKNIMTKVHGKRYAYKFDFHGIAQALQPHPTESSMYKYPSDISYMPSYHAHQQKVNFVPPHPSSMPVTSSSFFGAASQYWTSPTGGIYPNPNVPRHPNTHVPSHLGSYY
# How it was run: (§1)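 GST fusions of human transcription factors were expressed in yeast and captured with glutathione beads. Once given DNA barcodes and pooled alongside a tag-only sample, they were incubated for 30 min at room temperature with 200 nmole of a random double-stranded 16-mer DNA library in Tris/NaCl/DTT/glycerol buffer, then washed, crosslinked (0.1% formaldehyde), proximity-ligated, PCR-amplified and sequenced on an Illumina NextSeq500. The binding signal of each hexamer is its read frequency for a factor divided by its frequency for the tag-only sample.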
# ELK1 = molecular target: T2, ELK1 (Homo sapiens, UniProt P19419 1-428); settings: protein: recombinant; tags: N-terminal GST; dsDNA, one strand shown
# T2 sequence: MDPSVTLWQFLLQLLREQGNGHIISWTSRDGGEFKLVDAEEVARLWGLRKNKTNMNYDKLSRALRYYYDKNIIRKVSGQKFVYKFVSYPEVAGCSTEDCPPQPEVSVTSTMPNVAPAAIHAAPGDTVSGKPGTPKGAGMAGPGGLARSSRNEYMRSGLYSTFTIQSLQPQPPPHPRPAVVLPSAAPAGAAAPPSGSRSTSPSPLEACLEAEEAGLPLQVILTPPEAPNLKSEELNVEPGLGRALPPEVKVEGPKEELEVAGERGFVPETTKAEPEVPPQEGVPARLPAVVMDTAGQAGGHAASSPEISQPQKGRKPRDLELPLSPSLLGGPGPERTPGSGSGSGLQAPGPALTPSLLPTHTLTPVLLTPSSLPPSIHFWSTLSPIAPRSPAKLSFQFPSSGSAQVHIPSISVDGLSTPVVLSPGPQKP
# How it was run: as §1
# GABPA = molecular target: T3, GABPA (Homo sapiens, UniProt Q06546 1-454); settings: protein: recombinant; tags: N-terminal GST; dsDNA, one strand shown
# T3 sequence: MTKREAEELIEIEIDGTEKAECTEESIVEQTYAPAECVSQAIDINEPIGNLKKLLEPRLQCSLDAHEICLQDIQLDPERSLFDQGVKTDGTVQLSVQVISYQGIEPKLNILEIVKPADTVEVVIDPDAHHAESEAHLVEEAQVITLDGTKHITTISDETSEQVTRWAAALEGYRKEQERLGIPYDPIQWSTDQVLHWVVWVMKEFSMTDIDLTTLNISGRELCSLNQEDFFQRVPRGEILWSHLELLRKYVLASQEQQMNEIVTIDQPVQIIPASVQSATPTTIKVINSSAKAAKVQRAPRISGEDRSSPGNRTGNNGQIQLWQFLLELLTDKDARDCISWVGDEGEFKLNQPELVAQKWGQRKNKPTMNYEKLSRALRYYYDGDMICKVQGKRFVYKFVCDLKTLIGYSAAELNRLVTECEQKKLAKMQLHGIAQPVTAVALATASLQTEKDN
# How it was run: as §1
# ERG = molecular target: T4, ERG (Homo sapiens, UniProt P11308 1-479); settings: protein: recombinant; tags: N-terminal GST; dsDNA, one strand shown
# T4 sequence: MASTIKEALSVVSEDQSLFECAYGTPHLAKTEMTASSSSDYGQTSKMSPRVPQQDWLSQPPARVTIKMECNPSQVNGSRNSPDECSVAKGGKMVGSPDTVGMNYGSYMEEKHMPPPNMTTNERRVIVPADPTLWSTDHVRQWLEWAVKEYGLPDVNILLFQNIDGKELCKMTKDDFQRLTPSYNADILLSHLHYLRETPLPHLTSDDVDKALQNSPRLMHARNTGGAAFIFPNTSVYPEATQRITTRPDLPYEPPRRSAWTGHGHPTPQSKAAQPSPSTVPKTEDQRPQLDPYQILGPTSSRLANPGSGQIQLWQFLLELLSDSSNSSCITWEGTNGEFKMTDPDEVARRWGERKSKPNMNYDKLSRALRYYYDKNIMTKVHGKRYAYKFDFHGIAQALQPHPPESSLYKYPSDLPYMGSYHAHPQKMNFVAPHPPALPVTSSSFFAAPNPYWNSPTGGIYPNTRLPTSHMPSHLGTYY
# How it was run: as §1
# ELF1 = ELF1 (Homo sapiens, UniProt P32519 1-619); settings: protein: recombinant; tags: N-terminal GST; dsDNA, one strand shown
# Chain of ELF1 (P32519 whole entry): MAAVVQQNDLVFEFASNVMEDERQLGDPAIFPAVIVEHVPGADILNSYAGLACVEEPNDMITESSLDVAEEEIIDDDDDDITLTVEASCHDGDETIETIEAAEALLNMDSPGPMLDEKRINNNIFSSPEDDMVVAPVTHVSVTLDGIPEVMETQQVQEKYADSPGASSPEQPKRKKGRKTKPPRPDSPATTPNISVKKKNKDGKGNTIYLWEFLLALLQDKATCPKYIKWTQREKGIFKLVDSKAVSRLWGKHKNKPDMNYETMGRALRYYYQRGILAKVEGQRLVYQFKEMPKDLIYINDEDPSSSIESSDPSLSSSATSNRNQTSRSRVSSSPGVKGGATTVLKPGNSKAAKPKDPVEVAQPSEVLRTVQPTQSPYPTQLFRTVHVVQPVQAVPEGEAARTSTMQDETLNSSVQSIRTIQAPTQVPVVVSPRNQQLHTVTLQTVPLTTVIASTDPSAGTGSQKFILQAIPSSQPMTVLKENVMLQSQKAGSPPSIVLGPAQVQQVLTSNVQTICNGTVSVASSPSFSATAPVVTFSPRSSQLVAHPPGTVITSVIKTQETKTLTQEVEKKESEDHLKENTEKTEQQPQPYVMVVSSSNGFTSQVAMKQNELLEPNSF
# How it was run: as §1
# EHF = molecular target: T5, EHF (Homo sapiens, UniProt Q9NZC4 1-300); settings: protein: recombinant; tags: N-terminal GST; dsDNA, one strand shown
# T5 sequence: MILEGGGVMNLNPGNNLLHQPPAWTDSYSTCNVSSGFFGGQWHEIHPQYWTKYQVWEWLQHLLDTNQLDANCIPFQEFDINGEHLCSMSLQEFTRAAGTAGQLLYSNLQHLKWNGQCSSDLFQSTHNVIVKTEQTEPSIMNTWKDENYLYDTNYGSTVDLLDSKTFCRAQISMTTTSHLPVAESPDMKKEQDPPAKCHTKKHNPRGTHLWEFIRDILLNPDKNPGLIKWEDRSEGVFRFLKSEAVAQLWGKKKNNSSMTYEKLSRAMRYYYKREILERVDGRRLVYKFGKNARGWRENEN
# How it was run: as §1
# SPI1 = SPI1 (Homo sapiens, UniProt P17947 1-270); settings: protein: recombinant; tags: N-terminal GST; dsDNA, one strand shown
# How it was run: as §1
# SPIB = SPIB (Homo sapiens, UniProt Q01892 1-262); settings: protein: recombinant; tags: N-terminal GST; dsDNA, one strand shown
# Chain of SPIB (Q01892 whole entry): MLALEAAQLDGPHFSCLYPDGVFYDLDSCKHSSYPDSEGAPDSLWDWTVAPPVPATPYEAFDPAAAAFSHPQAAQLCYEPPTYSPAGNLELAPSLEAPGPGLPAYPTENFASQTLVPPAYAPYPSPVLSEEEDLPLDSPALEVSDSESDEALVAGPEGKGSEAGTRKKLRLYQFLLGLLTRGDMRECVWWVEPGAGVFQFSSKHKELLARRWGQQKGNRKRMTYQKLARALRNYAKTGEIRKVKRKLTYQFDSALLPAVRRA
# How it was run: as §1
# ELK3 = molecular target: T6, ELK3 (Homo sapiens, UniProt P41970 1-407); settings: protein: recombinant; tags: N-terminal GST; dsDNA, one strand shown
# T6 sequence: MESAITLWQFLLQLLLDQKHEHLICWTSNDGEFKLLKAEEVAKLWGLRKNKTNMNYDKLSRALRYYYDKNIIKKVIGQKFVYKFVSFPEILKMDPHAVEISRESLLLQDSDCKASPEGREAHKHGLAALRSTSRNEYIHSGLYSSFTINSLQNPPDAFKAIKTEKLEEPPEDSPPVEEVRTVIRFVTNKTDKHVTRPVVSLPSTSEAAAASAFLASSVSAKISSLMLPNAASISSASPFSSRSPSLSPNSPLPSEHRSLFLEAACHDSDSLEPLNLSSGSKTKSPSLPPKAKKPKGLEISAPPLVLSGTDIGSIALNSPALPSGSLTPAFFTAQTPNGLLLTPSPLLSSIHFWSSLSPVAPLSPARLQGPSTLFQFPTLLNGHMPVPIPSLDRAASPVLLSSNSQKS
# How it was run: as §1
# FEV = molecular target: T7, FEV (Homo sapiens, UniProt Q99581 1-238); settings: protein: recombinant; tags: N-terminal GST; dsDNA, one strand shown
# T7 sequence: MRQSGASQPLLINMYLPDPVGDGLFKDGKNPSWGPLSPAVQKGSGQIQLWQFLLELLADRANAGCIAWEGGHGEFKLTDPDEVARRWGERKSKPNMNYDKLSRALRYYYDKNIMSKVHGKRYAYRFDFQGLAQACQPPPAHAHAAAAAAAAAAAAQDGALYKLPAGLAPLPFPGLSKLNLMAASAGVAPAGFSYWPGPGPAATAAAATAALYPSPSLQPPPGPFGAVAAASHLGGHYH
# How it was run: as §1
# ETV5 = ETV5 (Homo sapiens, UniProt P41161 1-510); settings: protein: recombinant; tags: N-terminal GST; dsDNA, one strand shown
# Chain of ETV5 (P41161 whole entry): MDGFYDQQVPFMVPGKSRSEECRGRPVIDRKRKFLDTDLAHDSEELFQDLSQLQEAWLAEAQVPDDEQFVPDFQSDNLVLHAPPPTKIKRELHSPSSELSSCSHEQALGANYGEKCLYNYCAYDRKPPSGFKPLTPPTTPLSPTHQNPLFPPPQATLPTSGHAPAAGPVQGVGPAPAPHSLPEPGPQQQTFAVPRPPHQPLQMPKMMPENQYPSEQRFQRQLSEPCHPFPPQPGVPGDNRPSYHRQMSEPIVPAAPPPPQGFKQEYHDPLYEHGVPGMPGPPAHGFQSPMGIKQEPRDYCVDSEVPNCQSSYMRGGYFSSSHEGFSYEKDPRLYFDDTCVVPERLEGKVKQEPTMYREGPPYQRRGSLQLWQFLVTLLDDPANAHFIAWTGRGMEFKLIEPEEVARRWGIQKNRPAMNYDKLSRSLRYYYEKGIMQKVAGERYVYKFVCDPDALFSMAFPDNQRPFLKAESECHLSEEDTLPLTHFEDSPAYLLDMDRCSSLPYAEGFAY
# How it was run: as §1
# HSF1 = HSF1 (Homo sapiens, UniProt Q00613 1-529); settings: protein: recombinant; tags: N-terminal GST; chain copies: 3; dsDNA, one strand shown
# Chain of HSF1 (Q00613 whole entry): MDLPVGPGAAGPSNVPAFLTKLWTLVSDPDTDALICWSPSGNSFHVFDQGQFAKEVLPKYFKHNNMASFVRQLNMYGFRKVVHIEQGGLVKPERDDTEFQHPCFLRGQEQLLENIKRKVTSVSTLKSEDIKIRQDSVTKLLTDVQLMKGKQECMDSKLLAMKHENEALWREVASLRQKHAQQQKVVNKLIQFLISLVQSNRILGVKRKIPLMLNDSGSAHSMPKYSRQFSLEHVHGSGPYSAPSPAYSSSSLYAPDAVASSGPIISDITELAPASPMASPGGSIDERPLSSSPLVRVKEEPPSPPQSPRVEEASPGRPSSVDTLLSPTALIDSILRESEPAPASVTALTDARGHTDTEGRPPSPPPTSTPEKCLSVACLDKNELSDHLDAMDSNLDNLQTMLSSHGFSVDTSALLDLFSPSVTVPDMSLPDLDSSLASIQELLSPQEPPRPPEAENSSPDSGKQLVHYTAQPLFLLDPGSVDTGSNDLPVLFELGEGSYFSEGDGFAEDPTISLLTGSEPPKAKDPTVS
# How it was run: as §1
# SPIC = molecular target: T8, SPIC (Homo sapiens, UniProt Q8N5J4 1-248); settings: protein: recombinant; tags: N-terminal GST; dsDNA, one strand shown
# T8 sequence: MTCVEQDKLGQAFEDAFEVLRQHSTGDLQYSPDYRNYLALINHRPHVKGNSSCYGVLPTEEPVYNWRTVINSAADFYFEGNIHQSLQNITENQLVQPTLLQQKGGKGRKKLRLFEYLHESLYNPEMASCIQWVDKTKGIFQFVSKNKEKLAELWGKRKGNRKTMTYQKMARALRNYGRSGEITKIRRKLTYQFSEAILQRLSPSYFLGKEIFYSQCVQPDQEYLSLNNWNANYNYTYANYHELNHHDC
# How it was run: as §1
# ELF4 = ELF4 (Homo sapiens, UniProt Q99607 1-663); settings: protein: recombinant; tags: N-terminal GST; dsDNA, one strand shown
# Chain of ELF4 (Q99607 whole entry): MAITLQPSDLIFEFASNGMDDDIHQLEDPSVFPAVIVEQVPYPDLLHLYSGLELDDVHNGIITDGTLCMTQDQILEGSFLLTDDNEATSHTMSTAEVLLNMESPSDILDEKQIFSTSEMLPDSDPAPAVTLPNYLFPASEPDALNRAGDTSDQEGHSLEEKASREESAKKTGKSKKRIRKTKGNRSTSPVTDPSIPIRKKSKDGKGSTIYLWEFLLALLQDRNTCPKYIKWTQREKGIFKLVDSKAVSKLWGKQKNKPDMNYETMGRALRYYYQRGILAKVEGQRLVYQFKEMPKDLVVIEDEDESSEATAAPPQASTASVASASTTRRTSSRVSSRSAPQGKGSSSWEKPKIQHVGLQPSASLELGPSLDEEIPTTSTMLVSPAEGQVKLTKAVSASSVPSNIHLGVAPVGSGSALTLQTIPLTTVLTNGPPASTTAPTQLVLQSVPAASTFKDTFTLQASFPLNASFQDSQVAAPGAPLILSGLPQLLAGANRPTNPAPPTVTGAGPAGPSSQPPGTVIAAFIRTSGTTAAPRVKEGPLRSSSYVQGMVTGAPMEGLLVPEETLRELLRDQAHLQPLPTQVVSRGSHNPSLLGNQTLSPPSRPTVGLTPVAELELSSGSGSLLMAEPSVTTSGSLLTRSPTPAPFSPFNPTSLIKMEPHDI
# How it was run: as §1
# ELK4 = molecular target: T9, ELK4 (Homo sapiens, UniProt P28324-2 1-405); settings: protein: recombinant; tags: N-terminal GST; dsDNA, one strand shown
# T9 sequence: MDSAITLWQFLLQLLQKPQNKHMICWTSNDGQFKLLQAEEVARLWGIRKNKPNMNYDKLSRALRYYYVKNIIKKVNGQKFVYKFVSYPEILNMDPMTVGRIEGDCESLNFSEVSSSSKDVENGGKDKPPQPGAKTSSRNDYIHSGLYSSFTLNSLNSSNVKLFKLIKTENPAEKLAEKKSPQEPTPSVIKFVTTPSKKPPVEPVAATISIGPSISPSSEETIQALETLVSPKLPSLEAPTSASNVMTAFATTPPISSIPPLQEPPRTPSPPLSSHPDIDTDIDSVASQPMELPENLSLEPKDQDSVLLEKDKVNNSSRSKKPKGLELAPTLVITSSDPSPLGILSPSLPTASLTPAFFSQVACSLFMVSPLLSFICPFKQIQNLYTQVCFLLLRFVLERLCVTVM
# How it was run: as §1
# ETV2 = molecular target: T10, ETV2 (Homo sapiens, UniProt O00321 1-342); settings: protein: recombinant; tags: N-terminal GST; dsDNA, one strand shown
# T10 sequence: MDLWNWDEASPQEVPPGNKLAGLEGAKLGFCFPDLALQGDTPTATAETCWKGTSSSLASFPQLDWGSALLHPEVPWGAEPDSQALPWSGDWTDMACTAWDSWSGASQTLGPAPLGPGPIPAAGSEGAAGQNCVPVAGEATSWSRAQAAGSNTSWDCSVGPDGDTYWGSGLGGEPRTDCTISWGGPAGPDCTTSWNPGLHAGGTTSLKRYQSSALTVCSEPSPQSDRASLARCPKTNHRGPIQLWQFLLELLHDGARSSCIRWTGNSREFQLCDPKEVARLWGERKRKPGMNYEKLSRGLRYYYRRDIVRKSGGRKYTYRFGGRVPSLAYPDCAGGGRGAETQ
# How it was run: as §1
# ELF3 = molecular target: T11, ELF3 (Homo sapiens, UniProt P78545 1-371); settings: protein: recombinant; tags: N-terminal GST; dsDNA, one strand shown
# T11 sequence: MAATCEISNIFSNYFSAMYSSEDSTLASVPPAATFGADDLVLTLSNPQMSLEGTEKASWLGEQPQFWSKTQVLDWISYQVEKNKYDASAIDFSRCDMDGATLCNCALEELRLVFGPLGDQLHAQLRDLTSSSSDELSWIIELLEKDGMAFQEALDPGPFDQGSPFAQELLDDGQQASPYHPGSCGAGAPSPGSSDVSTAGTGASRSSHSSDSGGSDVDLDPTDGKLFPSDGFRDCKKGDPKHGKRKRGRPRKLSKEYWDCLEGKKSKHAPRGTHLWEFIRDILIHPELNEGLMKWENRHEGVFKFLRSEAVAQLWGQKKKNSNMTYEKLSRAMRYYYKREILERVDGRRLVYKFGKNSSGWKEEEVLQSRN
# How it was run: as §1
# ETV1 = ETV1 (Homo sapiens, UniProt P50549 1-477); settings: protein: recombinant; tags: N-terminal GST; dsDNA, one strand shown
# Chain of ETV1 (P50549 whole entry): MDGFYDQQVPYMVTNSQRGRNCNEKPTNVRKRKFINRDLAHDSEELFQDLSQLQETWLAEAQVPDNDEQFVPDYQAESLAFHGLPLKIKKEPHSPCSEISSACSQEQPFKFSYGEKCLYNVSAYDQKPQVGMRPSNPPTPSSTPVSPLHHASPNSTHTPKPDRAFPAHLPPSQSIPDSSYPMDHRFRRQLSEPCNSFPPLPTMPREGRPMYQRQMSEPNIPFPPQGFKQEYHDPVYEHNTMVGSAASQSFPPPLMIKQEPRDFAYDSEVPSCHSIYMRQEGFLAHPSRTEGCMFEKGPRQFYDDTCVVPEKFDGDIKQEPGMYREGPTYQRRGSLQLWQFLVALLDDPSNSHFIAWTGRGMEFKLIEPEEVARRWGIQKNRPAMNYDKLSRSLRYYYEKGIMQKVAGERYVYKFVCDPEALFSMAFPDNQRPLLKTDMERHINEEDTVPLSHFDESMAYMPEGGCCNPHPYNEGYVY
# How it was run: as §1
sequence,measurement,setting,value
GCGTTC,binding signal,FLI1,"1.07 fold enrichment (6-mer frequency, TF over GST control)"
same,binding signal,ELK1,"1.06 fold enrichment (6-mer frequency, TF over GST control)"
same,binding signal,GABPA,"1.08 fold enrichment (6-mer frequency, TF over GST control)"
same,binding signal,ERG,"1.03 fold enrichment (6-mer frequency, TF over GST control)"
same,binding signal,ELF1,"1.12 fold enrichment (6-mer frequency, TF over GST control)"
same,binding signal,EHF,"1.06 fold enrichment (6-mer frequency, TF over GST control)"
same,binding signal,SPI1,"1.08 fold enrichment (6-mer frequency, TF over GST control)"
same,binding signal,SPIB,"1.12 fold enrichment (6-mer frequency, TF over GST control)"
same,binding signal,ELK3,"1.13 fold enrichment (6-mer frequency, TF over GST control)"
same,binding signal,FEV,"1.07 fold enrichment (6-mer frequency, TF over GST control)"
same,binding signal,ETV5,"1.17 fold enrichment (6-mer frequency, TF over GST control)"
same,binding signal,HSF1,"1.1 fold enrichment (6-mer frequency, TF over GST control)"
same,binding signal,SPIC,"1.11 fold enrichment (6-mer frequency, TF over GST control)"
same,binding signal,ELF4,"1.1 fold enrichment (6-mer frequency, TF over GST control)"
same,binding signal,ELK4,"1.02 fold enrichment (6-mer frequency, TF over GST control)"
same,binding signal,ETV2,"1.23 fold enrichment (6-mer frequency, TF over GST control)"
same,binding signal,ELF3,"1.15 fold enrichment (6-mer frequency, TF over GST control)"
same,binding signal,ETV1,"1.28 fold enrichment (6-mer frequency, TF over GST control)"

# From PMC7862700, “An all-to-all approach to the identification of sequence-specific readers for epigenetic DNA modifications on cytosine”
